The whole screen tested about 140,000 compounds, of which about 680 (0.49%) were called active. No stated cut-off is given here; in the data, active means activation above about 5% (passing the limit was not always enough); inactive means the rest. This excerpt belongs to a sample that is enriched for actives.
The compounds below were run against Galanin receptor type 2 (Homo sapiens) (UniProt O43603) (assay: human galanin receptor 2 activators – cell-based, primary screen (AID 803;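 further: 0% = vehicle buffer wells and 100% = reference agonist at full effect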)). Conditions: GALR2-expressing cells, agonist activation read-out; at 5.6 µM; hits give high values.
Galanin receptor type 2 (Homo sapiens), sequence (O43603 whole entry, looked up): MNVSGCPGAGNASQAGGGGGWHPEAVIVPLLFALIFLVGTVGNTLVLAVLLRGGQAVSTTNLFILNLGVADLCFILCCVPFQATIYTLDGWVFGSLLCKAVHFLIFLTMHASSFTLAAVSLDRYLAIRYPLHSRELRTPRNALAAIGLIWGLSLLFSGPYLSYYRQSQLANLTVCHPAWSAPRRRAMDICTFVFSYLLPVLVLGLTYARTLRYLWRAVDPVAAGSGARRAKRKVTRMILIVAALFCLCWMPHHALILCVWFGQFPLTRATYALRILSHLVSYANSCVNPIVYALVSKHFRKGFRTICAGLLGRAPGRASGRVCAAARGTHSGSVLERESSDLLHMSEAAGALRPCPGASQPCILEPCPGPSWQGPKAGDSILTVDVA

| SMILES | activation |
| --- | --- |
| CC(C)Cn1c(N)c(C(=O)NCc2cccs2)c2nc3ccccc3nc21 | 29.6% (active) |
| Cc1cccc(C(=O)NC(=S)N2CCN(c3ccc([N+](=O)[O-])cc3)CC2)c1 | 0.09% (inactive) |
| Cc1nc2nc(SCC(=O)NCc3ccco3)nn2c(C)c1Cc1ccccc1 | 0.05% (inactive) |
| Cc1ccc(C(C)NC(=O)Cn2nc(C)c([N+](=O)[O-])c2C)cc1 (stereo not given) | -0.83% (inactive) |
| COc1ccc(C(=O)Cn2nnc(-c3ccc(N4CCOCC4)cc3)n2)cc1OC | -0.59% (inactive) |
| O=C(Cn1nnc(-c2ccccc2)n1)N/N=C/c1ccc(-c2ccc(Cl)cc2)o1 | -0.89% (inactive) |
| Cc1ccc(NC(=S)NCCN2CCOCC2)cc1 | -2.96% (inactive) |
| COc1cc(NC(=S)NNC(=O)CC(C)C)c(OC)cc1Cl | -0.97% (inactive) |
| O=C(O)c1cccc(N2C(=O)Nc3ccccc3N2O)c1 | -0.65% (inactive) |
| O=[N+]([O-])c1ccccc1SNc1ccccn1 | 10.3% (active) |
| CC1(C)CC(=O)C=C(NCCN2CCNCC2)C1 | 33.1% (active) |
| CCOc1ccc2nc(SC(CC)C(=O)Nc3cc(C)on3)sc2c1 (stereo not given) | -1.01% (inactive) |
| Cc1ccccc1N(C(=O)Cc1cccs1)C(C(=O)NC1CCCCC1)c1cn(C)nc1C (stereo not given) | -0.31% (inactive) |
| Cc1cc(F)ccc1S(=O)(=O)N1CCCOC1CNC(=O)C(=O)NCCC1=CCCCC1 (stereo not given) | -0.65% (inactive) |
| CCC(CC)C(=O)N1CCN(c2cccc(C)c2C)CC1 | -1.21% (inactive) |
| Cn1nccc1CNC(=O)c1ccnn1C | -2.14% (inactive) |
| CN1OC(COC(=O)c2ccc(Cl)cc2)CC1c1ccccc1 (stereo not given) | -1.93% (inactive) |
| O=C(N/N=C/c1ccc(O)cc1)/C(=C/c1ccc([N+](=O)[O-])cc1)NC(=O)c1ccccc1 | -1.29% (inactive) |
| O=C1N(c2ccc(Cl)cc2)C(c2ccc(Cl)cc2)N2CCCN12 (stereo not given) | -0.59% (inactive) |
| Cc1ccc(-c2cn3cc([N+](=O)[O-])ccc3n2)cc1 | -1.19% (inactive) |
| NCCCC[C@@H]1NC(=O)[C@H](CCC(=O)O)NC(=O)c2cc([N+](=O)[O-])cc(I)c2NCC[C@@H](C(N)=O)NC1=O | -0.98% (inactive) |
| O=C(Nc1ccccc1F)c1ccccc1-c1ccccc1 | -0.61% (inactive) |
| Cc1cc(C(=O)N/N=C/c2ccc(O)c([N+](=O)[O-])c2)c(C)n1-c1ccc(F)cc1 | 1.21% (inactive) |
| COc1ccc(OCc2cn3c(C)cc(C)nc3n2)cc1 | -0.2% (inactive) |
| CC(Sc1cccc[n+]1[O-])C(=O)Nc1cccc(S(=O)(=O)N2CCOCC2)c1 (stereo not given) | -0.5% (inactive) |

| SMILES | activation |
| --- | --- |
| CCO/N=C(/C)c1c(O)cc(-c2ccccc2)n(-c2ccccc2)c1=O | 0.26% (inactive) |
| O=C1CC(NNc2ccccc2)C(=O)N1c1cccc(Cl)c1 (stereo not given) | -2.24% (inactive) |
| COc1cc2c(cc1/C=C1/NC(=O)N(c3ccccc3)C1=O)OCO2 | 1.22% (inactive) |
| CCC(C)NC(=O)c1ccc(N2CCC3(CC2)OCCO3)c([N+](=O)[O-])c1 (stereo not given) | 1.63% (inactive) |
| O=C(Nc1ccccc1F)c1ccccc1-c1ccc(C(F)(F)F)cc1 | -0.53% (inactive) |
| Cc1ccc2sc(NNC(=O)c3ccc4c(c3)OCCO4)nc2c1C | -2.21% (inactive) |
| FC(F)(F)c1cc(-c2cccs2)nc(NCc2ccco2)n1 | -1.85% (inactive) |
| Cc1noc(/C=C/c2ccco2)c1S(=O)(=O)N1CCC(C(=O)Nc2ccc(Cl)cn2)CC1 | -1.28% (inactive) |
| COc1cccc(N2CCN(C(=O)Nc3ccc4c(c3)NC(=O)CO4)CC2)c1 | -2.77% (inactive) |
| CCc1nnc(NS(=O)(=O)c2ccc(N=Cc3c(C)[nH]n(-c4ccc(C)cc4)c3=O)cc2)s1 | -3.95% (inactive) |
| CC(=O)NNC1=Nc2ccccc2N(C)C(C)C1 (stereo not given) | -1.09% (inactive) |
| Cc1cccc2cc(CN(Cc3cccs3)C(c3nnnn3C3CCCC3)C(C)C)c(=O)[nH]c12 (stereo not given) | -1.34% (inactive) |
| O=C(Cn1nnc(-c2ccccc2)n1)NCc1ccccc1 | -0.65% (inactive) |
| CN(c1ccccc1)c1nc(N)c([N+](=O)[O-])c(NCc2ccco2)n1 | 1.08% (inactive) |
| N#Cc1c(NC(=O)c2ccc(N3CCOCC3)c([N+](=O)[O-])c2)sc2c1CCCC2 | -1.06% (inactive) |
| CC(C)(C)c1ccc(C(=O)NCCn2c(N)c(C#N)c3nc4ccccc4nc32)cc1 | 6.59% (active) |
| Nc1nc(SCC(=O)NNc2c(Cl)cc(Cl)cc2Cl)n[nH]1 | -0.67% (inactive) |
| CCNc1nc(NC(C)C)nc(N2CC(=O)N(CC(=O)OCC)C2=N)n1 | 0.96% (inactive) |
| C/C(CCC(=O)OC[C@H]1O[C@H](C#Cc2ccccc2)C=C[C@@H]1Oc1ccc(C)cc1)=N\OC[C@@H](O)[C@H]1O[C@@H]2OC(C)(C)O[C@@H]2[C@H]1O | -0.18% (inactive) |
| CCCn1nc(NS(=O)(=O)c2ccccc2)c2cc3cc(C)ccc3nc21 | -2.05% (inactive) |
| O=C(Nc1ccc(S(=O)(=O)N2CCc3ccccc3C2)cc1)c1ccccc1 | -2.86% (inactive) |
| CCOC(=O)c1oc2c(CN3CCN(C)CC3)c(O)ccc2c(=O)c1-c1ccc(Br)cc1 | -1.12% (inactive) |
| N#Cc1ccccc1NC(=O)c1cccc(COc2ccc(Cl)cc2Cl)c1 | -1.81% (inactive) |
| C=CCn1c(CCNC(=O)c2cccs2)n[nH]c1=S | -1.14% (inactive) |
| CC(C)(C)c1ccc(C(=O)CSc2ncn[nH]2)cc1 | -1.49% (inactive) |

| SMILES | activation |
| --- | --- |
| Cc1[nH]c2ccccc2c1/C=N\NC(=O)Cn1nnc(-c2ccccc2)n1 | 5.32% (active) |
| COc1ccc(/C(N)=N/OC(=O)CCCc2ccccc2)cc1 | -0.21% (inactive) |
| COc1ccc(C(C[N+](=O)[O-])n2nc(C)cc2C)cc1 (stereo not given) | 5.52% (active) |
| O=C1COc2ccc(NC(=O)N3CCN(c4ccc(F)cc4)CC3)cc2N1 | 12.7% (active) |
| CCCCNS(=O)(=O)c1ccc2nc(SCC(=O)Nc3cc(C)cc(C)c3)[nH]c2c1 | -1.87% (inactive) |
| CC(C)C(=O)Nc1cccc(NC(=O)c2ccc([N+](=O)[O-])cc2Cl)c1 | 7.57% (active) |
| Cc1cc(C)nc(-n2ncc3c2CC(c2ccc(C(C)C)cc2)CC3=O)n1 (stereo not given) | 0.11% (inactive) |
| CCN(c1ccccc1)S(=O)(=O)c1ccc(C(=O)Nc2nccs2)cc1 | -3.23% (inactive) |
| CCOc1ccccc1N(CC(=O)Nc1ccccc1C(=O)OC)S(C)(=O)=O | -0.26% (inactive) |
| COc1ccccc1N1N=C(c2cccs2)CC1c1ccccc1 (stereo not given) | 13.1% (active) |
| CCOc1ccccc1NC(=O)c1cccnc1 | 0.49% (inactive) |
| O=C(NCC1CCCO1)/C(=C/c1ccc(Cl)cc1)NC(=O)c1ccccc1 (stereo not given) | -1.2% (inactive) |
| N#Cc1c(C(F)(F)F)cc(-c2ccccc2)nc1SCC(=O)N1CCOCC1 | -2.74% (inactive) |
| Fc1ccc(N2N=C(c3cccs3)CC2c2ccco2)c(F)c1 (stereo not given) | 10.4% (inactive) |
| COc1ccc(Nc2nc(N)nc(CSC(=S)N3CCC(C)CC3)n2)cc1 | 0.01% (inactive) |
| Cc1ccc(CCC(=O)Nc2ncc(Cc3cc(Cl)ccc3Cl)s2)o1 | 8.73% (active) |
| O=C(O)c1ccc(NC(=O)c2cccs2)cc1 | -3% (inactive) |
| CCN(/N=C/c1ccc(N(C)C)cc1)c1nc2ccccc2[nH]1 | -1.85% (inactive) |
| CCCNC(=O)c1c(N)n(-c2ccc(S(N)(=O)=O)cc2)c2nc3ccccc3nc12 | 35.1% (active) |
| CNC(=S)N/N=C/c1ccc(OCc2ccccc2)c(Br)c1 | 7.44% (active) |
| COc1cccc(/C=N/Nc2ncc(C(F)(F)F)cc2Cl)c1O | 0.04% (inactive) |
| OC(COc1cccc(OCC(O)CN2CCCC2)c1)CN1CCCC1 (stereo not given) | -0.12% (inactive) |
| COCCCNC(=S)NC(=O)c1ccc([N+](=O)[O-])cc1 | -2.33% (inactive) |
| CCOC(=O)CSc1nc2sc3c(c2c(=O)[nH]1)CC(C)(C)OC3 | -2.5% (inactive) |
| COc1cc(NC(=S)NCCSc2ccc(C)cc2)cc(OC)c1 | -1.5% (inactive) |

| SMILES | activation |
| --- | --- |
| CCCc1cc(=O)[nH]c(SCC(=O)N2CCN(S(=O)(=O)c3ccc(C)cc3C)CC2)n1 | 2.71% (inactive) |
| CCCn1c(=O)c2c(C(F)(F)F)cc(-c3cccs3)nc2n(CCC)c1=O | 6.87% (active) |
| COc1ccc(NC(=S)SC)cc1OC | -0.23% (inactive) |
| O=C(NC(=S)Nc1ccc(NC(=O)c2cccs2)cc1)c1ccc([N+](=O)[O-])cc1 | 13.8% (active) |
| COc1ccc(Cl)cc1C(=O)NCc1cn(C)nc1C | -0.07% (inactive) |
| CCOC(=O)Cc1csc(NC(NC(=O)OCC)(C(F)(F)F)C(F)(F)F)n1 | -2.02% (inactive) |
| O=C(CSc1ncn[nH]1)Nc1ccnc2ccccc12 | -2.63% (inactive) |
| Cc1csc(NC(=S)Nc2cccc(Cl)c2)n1 | -0.28% (inactive) |
| N=c1n(CCc2ccccc2)c2ccccc2n1Cc1ccccc1F | -1.04% (inactive) |
| CCCCN1C(=O)c2ccc(C(=O)Nc3ccc(S(=O)(=O)N(C)C)cc3)cc2C1=O | -1.35% (inactive) |
| COc1ccc(C2=NN(C(=O)c3cccnc3)C(c3ccccc3)C2)cc1 (stereo not given) | -0.17% (inactive) |
| C/C(=N\N=C(N)N)c1ccc(Cl)cc1 | -2.59% (inactive) |
| Cc1cccc2cc(CN(Cc3ccc4c(c3)OCO4)Cc3nnnn3C3CCCC3)c(=O)[nH]c12 | 5.7% (active) |
| C=CCn1c(Oc2ccc(C(=O)OC)cc2)nc2c1c(=O)n(C)c(=O)n2C | 16.4% (active) |
| CC(C)(C)SCCNC(=O)c1cccc([N+](=O)[O-])c1 | -0.73% (inactive) |
| O=c1oc2cc(O)ccc2cc1-c1ccc(F)cc1 | 14.9% (active) |
| Cc1cc(-c2cccs2)nc(-n2cccc2)n1 | -2.57% (inactive) |
| COc1ccc(NC(=O)CN2C(=O)C(c3ccccc3)=NC23CCCCCC3)cc1OC | -2.09% (inactive) |
| CCCCn1c(O)c(N=NC(=O)Cn2c(C(F)(F)F)nc3ccccc32)c2ccccc21 | -0.64% (inactive) |
| Cc1ccc2nc(-c3ccccc3)cc(C(=O)O)c2c1 | -0.75% (inactive) |
| CCOc1cc(NC(=O)c2cnccn2)c(OCC)cc1NC(=O)c1ccc(C)cc1 | 22.8% (active) |
| C/C(CC(=O)Nc1cccc(F)c1)=N\NC(=O)C(=O)NC1CCCCC1 | -0.33% (inactive) |
| COC(=O)c1cc2nc(-c3ccccc3)cc(C(F)(F)F)n2n1 | -0.55% (inactive) |
| CCOc1ccccc1C1C(C(=O)OC)=CN(C)C=C1C(=O)OC | 10.7% (active) |
| CCn1c(SCc2ccc(C)cc2)nnc1-c1nn(-c2ccccc2)ccc1=O | -0.25% (inactive) |
